Laboratory results published in PubChem BioAssay (EPA / NIEHS).
Calls of active or inactive are those of the source. The calls were made as follows: active = hit-call score of the fitted dose curve at least 0.9, where 1 is the maximum; inactive = score below 0.9.

Legend:
Details in all cases: mRNA level, 48 h; actives raise or lower the signal
[1] = read-out: growth arrest and DNA damage 45 (GADD45A), GADD45A (gene 1647); experiment: LTEA_HepaRG_GADD45A: Life Technologies and Expression Analysis (LTEA) Assay for growth arrest and DNA damage 45 (GADD45A) using HepaRG (AID 2283458)
Outline: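 GADD45A expression was measured by TaqMan qRT-PCR against three housekeeping genes (ACTB, GAPDH, POLR2A) after 48 h treatment of HepaRG cells. Eight-point half-log series up to 100 uM in 0.5% DMSO, run in duplicate.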

[2] = read-out: Forkhead box O3 (FOXO3), FOXO3 (gene 2309); experiment: LTEA_HepaRG_FOXO3: Life Technologies and Expression Analysis (LTEA) Assay for Forkhead box O3 (FOXO3) using HepaRG (AID 2283459)
Outline: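 FOXO3 transcript measured by qRT-PCR (normalized to ACTB, GAPDH, POLR2A) after 48 h exposure of HepaRG cells in serum-free induction medium. Duplicates, eight half-log concentrations up to 100 uM, 0.5% DMSO; gain or loss fitted against DMSO.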

[3] = read-out: ABC Transporter (ABCB1), ABCB1 (gene 5243); experiment: LTEA_HepaRG_ABCB1: Life Technologies and Expression Analysis (LTEA) Assay for ABC Transporter (ABCB1) using HepaRG (AID 2283460)
Outline: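 ABCB1 transcript level measured by TaqMan qRT-PCR against three housekeeping genes after 48 h chemical exposure of differentiated HepaRG cells. Top concentration 100 uM, half-log steps, eight points, 0.5% DMSO vehicle; bidirectional fit relative to DMSO.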

[4] = read-out: growth arrest and DNA damage 45 (GADD45B), GADD45B (gene 4616); experiment: LTEA_HepaRG_GADD45B: Life Technologies and Expression Analysis (LTEA) Assay for growth arrest and DNA damage 45 (GADD45B) using HepaRG (AID 2283461)
Outline: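 qRT-PCR read-out (Fluidigm TaqMan, housekeeping-normalized) of mRNA change in human HepaRG cells after 48 h chemical exposure; 8-point curve, top 100 uM, half-log steps, 0.5% DMSO vehicle; gain or loss fitted relative to DMSO baseline.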

[5] = read-out: ABC Transporter (ABCC3), ABCC3 (gene 8714); experiment: LTEA_HepaRG_ABCC3: Life Technologies and Expression Analysis (LTEA) Assay for ABC Transporter (ABCC3) using HepaRG (AID 2283462)
Outline: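 qRT-PCR read-out of ABCC3 transcript, normalized to three housekeeping genes (ACTB, GAPDH, POLR2A), after 48 h chemical exposure of human HepaRG cells. Eight half-log concentrations, highest 100 uM, in 0.5% DMSO; gain or loss fitted relative to DMSO baseline.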

[6] = read-out: ABC Transporter (ABCB11), ABCB11 (gene 8647); experiment: LTEA_HepaRG_ABCB11: Life Technologies and Expression Analysis (LTEA) Assay for ABC Transporter (ABCB11) using HepaRG (AID 2283463)
Outline: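 ABCB11 transcript levels quantified by TaqMan qRT-PCR against three housekeeping genes after 48 h chemical exposure of HepaRG cultures. Concentrations up to 100 uM in half-log steps, 0.5% DMSO vehicle; both induction and suppression scored.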

[7] = read-out: Broad substrate specificity ATP-binding cassette transporter ABCG2 (Homo sapiens) (UniProt Q9UNQ0); experiment: LTEA_HepaRG_ABCG2: Life Technologies and Expression Analysis (LTEA) Assay for ABC Transporter (ABCG2) using HepaRG (AID 2283465)
Outline: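 ABCG2 transcript was quantified by TaqMan qRT-PCR against three housekeeping genes in HepaRG cells. Cells were treated in duplicate for 48 h across an 8-point half-log series up to 100 uM, with 0.5% DMSO vehicle. Gain or loss versus DMSO was fit.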

[8] = read-out: ATP-citrate lyase (ACLY), ACLY (gene 47); experiment: LTEA_HepaRG_ACLY: Life Technologies and Expression Analysis (LTEA) Assay for ATP-citrate lyase (ACLY) using HepaRG (AID 2283466)
Outline: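 ACLY mRNA quantified by qRT-PCR on Fluidigm arrays against three housekeeping genes, after 48 h chemical treatment of HepaRG cells (top concentration 100 uM, half-log steps, 0.5% DMSO vehicle). Up- or down-regulation fitted relative to DMSO.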

[9] = read-out: Peroxisomal acyl-coenzyme A oxidase 1 (ACOX1) gene, ACOX1 (gene 51); experiment: LTEA_HepaRG_ACOX1: Life Technologies and Expression Analysis (LTEA) Assay for Peroxisomal acyl-coenzyme A oxidase 1 (ACOX1) gene using HepaRG (AID 2283467)
Outline: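 ACOX1 transcript levels were quantified by TaqMan qRT-PCR against three housekeeping genes after 48 h chemical exposure of differentiated human HepaRG cells. Exposure used eight half-log steps topping at 100 uM, 0.5% DMSO vehicle, in duplicate. Bidirectional curve fits were made relative to DMSO.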

[10] = read-out: Alkaline Phosphatase, Placental (ALPP) gene, ALPP (gene 250); experiment: LTEA_HepaRG_ALPP: Life Technologies and Expression Analysis (LTEA) Assay for Alkaline Phosphatase, Placental (ALPP) gene using HepaRG (AID 2283468);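 as to AC50: differentiated human HepaRG liver cells in serum-free induction medium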
Outline: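 qRT-PCR readout of ALPP mRNA (Fluidigm TaqMan), normalized to ACTB/GAPDH/POLR2A, after 48 h chemical exposure of HepaRG cells; 8-point half-log series, top 100 uM, 0.5% DMSO vehicle. Bidirectional curve fit versus DMSO baseline.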

[11] = read-out: Bcl-2 (BAD) gene, BAD (gene 572); experiment: LTEA_HepaRG_BAD: Life Technologies and Expression Analysis (LTEA) Assay for Bcl-2 (BAD) gene using HepaRG (AID 2283469)
Outline: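 Read-out: qRT-PCR of BAD mRNA, normalized to three housekeeping genes. Human HepaRG cultures got 48 h chemical exposure in 0.5% DMSO, duplicate eight-point half-log series topping at 100 uM. Gain or loss of signal fitted versus DMSO vehicle.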

[12] = read-out: Bcl-2 (BAX) gene, BAX (gene 581); experiment: LTEA_HepaRG_BAX: Life Technologies and Expression Analysis (LTEA) Assay for Bcl-2 (BAX) gene using HepaRG (AID 2283470)
Outline: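 Gene expression measured by Fluidigm qRT-PCR with three housekeeping genes for normalisation. HepaRG cells, plated 48 h beforehand, treated 48 h at up to 100 uM (8-point, half-log) in 0.5% DMSO. Bidirectional fitting versus DMSO.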

[13] = read-out: adenosine kinase (ADK) gene, ADK (gene 132); experiment: LTEA_HepaRG_ADK: Life Technologies and Expression Analysis (LTEA) Assay for adenosine kinase (ADK) gene using HepaRG (AID 2283471)
Outline: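 Read-out is ADK transcript level measured by qRT-PCR and normalised to three housekeeping genes. Cells are human HepaRG, dosed for 48 h at up to 100 uM in 0.5% DMSO. Gain or loss of signal is fitted against DMSO controls.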

[14] = read-out: Alpha-fetoprotein (AFP) gene, AFP (gene 174); experiment: LTEA_HepaRG_AFP: Life Technologies and Expression Analysis (LTEA) Assay for Alpha-fetoprotein (AFP) gene using HepaRG (AID 2283472)
Outline: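 AFP transcript measured by TaqMan qRT-PCR with three housekeeping genes for normalization, after 48 h chemical treatment of HepaRG cells (top 100 uM, half-log steps, 0.5% DMSO). Gain or loss fitted against vehicle.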

[15] = read-out: BCL2L11 (gene 10018); experiment: LTEA_HepaRG_BCL2L11: Life Technologies and Expression Analysis (LTEA) Assay for Bcl-2 (BCL2L11) gene using HepaRG (AID 2283473)
Outline: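 HepaRG, 48 h exposure, 8-pt half-log series from 100 uM in 0.5% DMSO, duplicates; qRT-PCR (Fluidigm TaqMan) for BCL2L11, housekeeping-normalized; bidirectional curve fit relative to DMSO baseline.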

[16] = read-out: Apolipoprotein A-V (APOA5) gene, APOA5 (gene 116519); experiment: LTEA_HepaRG_APOA5: Life Technologies and Expression Analysis (LTEA) Assay for Apolipoprotein A-V (APOA5) gene using HepaRG (AID 2283474)
Outline: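 HepaRG, 48 h chemical exposure in serum-free induction medium, 8-pt half-log series (top 100 uM), 0.5% DMSO vehicle, duplicates. Readout: APOA5 mRNA by qRT-PCR, housekeeping-normalized; bidirectional fit vs DMSO baseline.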

[17] = read-out: Apoptosis regulator Bcl-2 (Homo sapiens) (UniProt P10415); experiment: LTEA_HepaRG_BCL2: Life Technologies and Expression Analysis (LTEA) Assay for Bcl-2 gene using HepaRG (AID 2283475)
Outline: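 qRT-PCR of BCL2 transcript, normalized to three housekeeping genes (ACTB, GAPDH, POLR2A), after 48 h chemical exposure of HepaRG cells; concentrations top 100 uM with half-log dilutions, 0.5% DMSO vehicle, duplicates; changes up or down fitted relative to vehicle.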

[18] = read-out: Caspase-3 (Homo sapiens) (UniProt P42574); experiment: LTEA_HepaRG_CASP3: Life Technologies and Expression Analysis (LTEA) Assay for cysteine-aspartic acid protease (CASP3) using HepaRG (AID 2283477)
Outline: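 HepaRG, 48 h exposure, 8 conc. (top 100 uM, half-log steps, duplicate), 0.5% DMSO vehicle; qRT-PCR of CASP3 transcript, housekeeping-normalised (ACTB/GAPDH/POLR2A); bidirectional curve fit vs DMSO baseline.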

[19] = read-out: Bcl-2 (BID) gene, BID (gene 637); experiment: LTEA_HepaRG_BID: Life Technologies and Expression Analysis (LTEA) Assay for Bcl-2 (BID) gene using HepaRG (AID 2283476)
Outline: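 Duplicate 48 h treatments of HepaRG cells in serum-free induction medium spanned 100 uM downward in half-log steps, 0.5% DMSO. Transcript change quantified by qRT-PCR against three housekeeping genes, fitted up or down versus DMSO.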

[20] = read-out: ABC Transporter (ABCC2), ABCC2 (gene 1244); experiment: LTEA_HepaRG_ABCC2: Life Technologies and Expression Analysis (LTEA) Assay for ABC Transporter (ABCC2) using HepaRG (AID 2283464)
Outline: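 qRT-PCR (TaqMan, Fluidigm array) read-out of ABCC2 mRNA, normalized to three housekeeping genes. Differentiated HepaRG cells were treated 48 h in serum-free induction medium with 8-point half-log series from 100 uM in 0.5% DMSO; curves fitted bidirectionally relative to DMSO.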

Measured: AC50

Sequence of Broad substrate specificity ATP-binding cassette transporter ABCG2 (Homo sapiens) (Q9UNQ0 whole entry, looked up): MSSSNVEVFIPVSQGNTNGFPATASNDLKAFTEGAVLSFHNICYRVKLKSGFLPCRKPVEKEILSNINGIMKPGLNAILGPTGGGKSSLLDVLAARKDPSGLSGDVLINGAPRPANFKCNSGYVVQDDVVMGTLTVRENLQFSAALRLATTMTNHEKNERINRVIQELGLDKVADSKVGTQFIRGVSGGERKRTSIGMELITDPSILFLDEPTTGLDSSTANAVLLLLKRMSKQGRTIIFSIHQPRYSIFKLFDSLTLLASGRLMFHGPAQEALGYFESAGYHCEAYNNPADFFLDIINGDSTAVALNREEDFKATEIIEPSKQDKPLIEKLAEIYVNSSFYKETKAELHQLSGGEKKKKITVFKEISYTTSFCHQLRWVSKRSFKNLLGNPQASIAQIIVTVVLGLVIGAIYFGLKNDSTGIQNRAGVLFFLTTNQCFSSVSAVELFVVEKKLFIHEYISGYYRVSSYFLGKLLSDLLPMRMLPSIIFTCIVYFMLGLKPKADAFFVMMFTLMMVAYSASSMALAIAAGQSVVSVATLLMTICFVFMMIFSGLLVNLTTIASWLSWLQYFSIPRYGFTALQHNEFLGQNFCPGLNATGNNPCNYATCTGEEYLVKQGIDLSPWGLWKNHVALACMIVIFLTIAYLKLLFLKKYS
Sequence of Apoptosis regulator Bcl-2 (Homo sapiens) (P10415 whole entry, looked up): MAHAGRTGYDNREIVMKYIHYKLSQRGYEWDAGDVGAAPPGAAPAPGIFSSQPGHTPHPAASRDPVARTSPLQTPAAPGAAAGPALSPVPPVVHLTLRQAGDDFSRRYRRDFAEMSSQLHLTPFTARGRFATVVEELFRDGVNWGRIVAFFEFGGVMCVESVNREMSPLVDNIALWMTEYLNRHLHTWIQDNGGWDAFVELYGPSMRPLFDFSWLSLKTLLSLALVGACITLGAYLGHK
Sequence of Caspase-3 (Homo sapiens) (P42574 whole entry, looked up): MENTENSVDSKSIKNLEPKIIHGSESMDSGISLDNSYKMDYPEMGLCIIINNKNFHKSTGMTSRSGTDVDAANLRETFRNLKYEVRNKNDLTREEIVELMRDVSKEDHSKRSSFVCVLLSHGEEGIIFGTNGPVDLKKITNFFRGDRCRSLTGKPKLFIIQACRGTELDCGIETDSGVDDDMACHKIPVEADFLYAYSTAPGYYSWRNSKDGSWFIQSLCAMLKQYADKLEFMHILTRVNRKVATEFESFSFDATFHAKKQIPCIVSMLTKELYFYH

COc1cc(-c2nc(NC(=O)c3cc4cc(C)cc(C)c4n3CC(=O)O)sc2CCC2CCCCC2)c(OC)cc1Cl
active: [1] 15.2 µM | [2] 20.6 µM | [3] 11.4 µM | [4] 2.18 µM | [6] 7.37 µM | [7] 24.5 µM | [8] 12 µM | [9] 8.11 µM | [13] 15.6 µM | [14] 6.7 µM | [15] 60.6 µM | [17] 20.1 µM | [18] 11 µM
inactive: [5] | [10] | [11] | [12] | [16]

COc1cc(C=O)ccc1O
not listed: [7] | [20]
inactive: all other assays above

Cc1ccc(C)c(O)c1C
not listed: [7] | [8] | [19]
inactive: all other assays above

CCOc1ccc2c(c1)C(C)=CC(C)(C)N2
active: [3] 5.26 µM | [7] 1.02 µM | [14] 50 µM | [15] 9.92 µM
not listed: [19] | [20]
inactive: all other assays above

Cc1ccc(N(C)C)cc1
not listed: [7] | [8] | [9] | [19] | [20]
inactive: all other assays above

C[Si]1(C)O[Si](C)(C)O[Si](C)(C)O[Si](C)(C)O1
not listed: [8] | [19] | [20]
inactive: all other assays above

Cc1cccc([N+](=O)[O-])c1C
not listed: [5] | [9] | [19]
inactive: all other assays above

CCc1c(C(=O)NN2CCCCC2)nn(-c2ccc(Cl)cc2Cl)c1-c1ccc(Br)cc1
inactive: [2] | [5] | [11] | [13]
active: [1] 82.1 µM | [3] 86.8 µM | [4] 50 µM | [6] 39 µM | [20] 68.6 µM | [9] 32.3 µM | [10] 12.3 µM | [12] 27.3 µM | [14] 25.1 µM | [15] 7.59 µM | [16] 42 µM | [17] 20 µM | [18] 50 µM

CCCc1cc(=O)[nH]c(=S)[nH]1
not listed: [8] | [19]
inactive: all other assays above

Nc1nc(N)c2nc(CNc3ccc(C(=O)N[C@@H](CCC(=O)O)C(=O)O)cc3)cnc2n1
active: [6] 0.104 µM | [14] 0.11 µM
not listed: [8] | [9] | [19] | [20]
inactive: all other assays above

CNC(=O)[C@H]1O[C@@H](n2cnc3c(NCc4cc(Cl)ccc4OCc4cc(C)no4)ncnc32)[C@H](O)[C@@H]1N
not listed: [9] | [19] | [20]
inactive: all other assays above

CCCCCCCCCCCCCCCCCC(=O)O
not listed: [9] | [19]
inactive: all other assays above

CCCCCCCCCCCC(=O)OC
not listed: [8] | [19]
inactive: all other assays above

Oc1ccc2ccccc2c1N=Nc1ccccc1
active: [2] 7.86 µM | [4] 31 µM | [6] 6.98 µM | [7] 30.3 µM | [9] 11.1 µM | [14] 27.9 µM | [15] 15.1 µM | [17] 31.5 µM
inactive: all other assays above

COCCOC[C@H](CC1(C(=O)NC2CCC(C(=O)O)CC2)CCCC1)C(=O)Oc1ccc2c(c1)CCC2 (stereo partly specified)
not listed: [7] | [9] | [19]
inactive: all other assays above
